The values below come from PubChem BioAssay.

Assay [1] can be described thus: binders of probe aFSTL3 on microarray, primary screen, stem cell growth factor project, biochemical, small-molecule microarray, fluorescence 635/667 (AID 1064).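 Also: measures binding of the biotinylated anti-FSTL3 antibody to printed compounds.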 Conditions: higher = more signal.
Assay [2] in a line: binders from COS7 lysate, DM2A8 probe, primary screen, torsin A project, cell lysate, small-molecule microarray, fluorescence 635/667 (AID 1065). Conditions: higher = more signal, COS7 lysate expressing mutant human TOR1A.
A short description of assay [3]: binders of probe aFGF2 on microarray, primary screen, stem cell growth factor project, biochemical, small-molecule microarray, fluorescence 635/667 (AID 1067).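 Also: measures binding of biotinylated aFGF2 protein to printed compounds on slides; z-score merges feature fluorescence and signal-to-noise across triplicate slides.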 Conditions: higher = more signal.
Assay [4] is described as follows: binders of probe aFGF10 on microarray, primary screen, stem cell growth factor project, biochemical, small-molecule microarray, fluorescence 635/667 (AID 1071).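 Also: score merges 667 nm spot intensity and signal to noise from triplicate slides.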 Conditions: higher = more signal.
In assay [5] the target is Neurogenic locus notch homolog protein 2 (Homo sapiens) (UniProt Q04721). Put plainly: Notch2 binders on small-molecule microarrays, primary screen, biochemical, small-molecule microarray, 635 nm fluorescence, stem cell growth factors (AID 1073). Conditions: Notch2 binding, higher = more signal.
For assay [6], the target named is Pro-neuregulin-1, membrane-bound isoform (Homo sapiens) (UniProt Q02297). Put plainly: NRG1 binders on small-molecule microarrays, primary screen, psychiatric disease protein project, biochemical, small-molecule microarray, fluorescence 635/667 (AID 1075).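 Also: score combines 667 nm spot fluorescence with signal to noise.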 Conditions: NRG1 binding, 635 nm fluorescence, higher = more signal.
For assay [7], the system named is Neuregulin-1 EGF-like domain. Put plainly: binders of neuregulin-1 EGF-like domain, primary screen, biochemical, small-molecule microarray, 635 nm fluorescence (AID 1081).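 Also: binding of the protein to compounds printed on small-molecule microarray slides.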 Conditions: small-molecule microarray binding, higher = more signal.
Assay [8] can be described thus: FRG1 promoter luciferase signal modulators, primary screen, FRG1 inhibition for FSHD, cell-based, C2C12 myotubes, firefly/Renilla luciferase, luminescence (AID 1084). Conditions: higher = more signal, called active from +8 up or from −8 down.
A short description of assay [9]: binders of probe aFST on microarray, primary screen, stem cell growth factor project, biochemical, small-molecule microarray, fluorescence 635/667 (AID 1086).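 Also: score merges 667 nm fluorescence with signal-to-noise of each printed compound spot.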 Conditions: higher = more signal.
Assay [10] in a line: binders of probe aHhip on microarray, primary screen, stem cell growth factor project, biochemical, small-molecule microarray, fluorescence 635/667 (AID 1087).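 Also: score merges spot fluorescence at 667nm with spot signal to noise ratio.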 Conditions: higher = more signal.
Assay [11] has as its system PRMT1 (protein arginine N-methyltransferase 1). Kind of assay: PRMT1 binders on small-molecule microarrays, primary screen, biochemical, small-molecule microarray, 635 nm fluorescence (AID 1088).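 Also: binding of Prmt1 protein to compounds spotted on small-molecule microarray slides.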 Conditions: small-molecule microarray binding, higher = more signal.
Assay [12] is described as follows: yeast growth modulation, basal conditions, primary screen, YJM789 clinical isolate, OD600, 24 h (AID 1089).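 Also: growth of clinical yeast isolate S. cerevisiae YJM 789 seeded 1000 cells per well; test concentration not given here.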 Conditions: S. cerevisiae YJM789 growth, higher = more signal, called active from +8 up or from −8 down.
The nature of assay [13]: fission yeast growth modulation, primary screen, strain 972, OD600, 24 h, no modulator (AID 1090).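 Also: basal condition with compound alone and no growth modifier present; test concentration not given here.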 Conditions: S. pombe 972 growth, higher = more signal, called active from +8 up or from −8 down.
Assay [14] in a line: S. cerevisiae growth modulation with rapamycin, primary screen, strain BY4716, OD600, 96 h (AID 1091). Also: test concentration not given here. Conditions: higher = more signal, called active from +8 up or from −8 down.
Assay [15] has as its target Torsin-1A-interacting protein 2 (Homo sapiens) (UniProt Q8NFQ8). Put plainly: LULL1 binders on small-molecule microarray, primary screen, cell lysate, human LULL1 lysate, 635/667 nm fluorescence (AID 1092).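 Also: probe is lysate of COS7 cells overexpressing human LULL1; score merges per-feature 667 nm fluorescence with signal-to-noise.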 Conditions: hLULL1 lysate binding, 635 nm fluorescence, higher = more signal.
Assay [16] in a line: E. coli growth modulation, two-sided OD650, primary screen, E. coli filamentation project, strain DRC41, 24 h (AID 1093).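 Also: MC1000 strain lacking acrAB efflux and sulA so SOS filamentation is blocked; test concentration not given here.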 Conditions: OD650, 24 h, higher = more signal, called active from +8 up or from −8 down.
Assay [17] is described as follows: small-molecule microarray binders of probe aLefty2, primary screen, biochemical, biotinylated probe, 635/667 nm fluorescence (AID 1094).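 Also: score merges spot fluorescence near 667 nm with spot signal-to-noise ratio.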 Conditions: higher = more signal.
Assay [18] has as its system Noggin (protein binding on small-molecule microarray). Kind of assay: Noggin binders on small-molecule microarray, primary screen, biochemical, 635/667 nm fluorescence (AID 1095).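 Also: score merges 667 nm feature fluorescence with signal to noise over triplicate slides.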 Conditions: 635 nm fluorescence, higher = more signal.
In assay [19] the target is Neurogenic locus notch homolog protein 3 (Homo sapiens) (UniProt Q9UM47). Put plainly: NOTCH3 binders on small-molecule microarray, primary screen, biochemical, 635/667 nm fluorescence (AID 1096). Conditions: NOTCH3 binding, 635 nm fluorescence, higher = more signal.
A short description of assay [20]: small-molecule microarray binders of probe aEGFR, primary screen, biochemical, biotinylated probe, 635/667 nm fluorescence (AID 1097).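 Also: probe is a biotinylated anti-EGFR antibody binding compounds printed on slides; score combines fluorescence near 667 nm and signal to noise of each spot.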 Conditions: higher = more signal.

Each structure is given as a SMILES string. Calls of active or inactive are those of the source.

Chain of Torsin-1A-interacting protein 2 (Homo sapiens) (Q8NFQ8 whole entry, looked up): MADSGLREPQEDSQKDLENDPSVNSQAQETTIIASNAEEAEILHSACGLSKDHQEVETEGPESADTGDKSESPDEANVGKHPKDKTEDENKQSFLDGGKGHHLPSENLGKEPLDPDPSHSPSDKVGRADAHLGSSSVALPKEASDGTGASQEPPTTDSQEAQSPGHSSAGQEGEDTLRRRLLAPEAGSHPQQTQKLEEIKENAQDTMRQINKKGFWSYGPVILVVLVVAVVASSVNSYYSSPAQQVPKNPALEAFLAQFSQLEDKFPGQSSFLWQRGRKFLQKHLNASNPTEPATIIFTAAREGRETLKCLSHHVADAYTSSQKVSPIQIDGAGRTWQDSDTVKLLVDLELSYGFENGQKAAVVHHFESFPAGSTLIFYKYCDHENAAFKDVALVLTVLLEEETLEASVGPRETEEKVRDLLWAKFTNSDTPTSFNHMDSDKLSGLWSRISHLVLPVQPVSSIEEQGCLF
Chain of Pro-neuregulin-1, membrane-bound isoform (Homo sapiens) (Q02297 whole entry, looked up, the tested form may be a part, canonical isoform): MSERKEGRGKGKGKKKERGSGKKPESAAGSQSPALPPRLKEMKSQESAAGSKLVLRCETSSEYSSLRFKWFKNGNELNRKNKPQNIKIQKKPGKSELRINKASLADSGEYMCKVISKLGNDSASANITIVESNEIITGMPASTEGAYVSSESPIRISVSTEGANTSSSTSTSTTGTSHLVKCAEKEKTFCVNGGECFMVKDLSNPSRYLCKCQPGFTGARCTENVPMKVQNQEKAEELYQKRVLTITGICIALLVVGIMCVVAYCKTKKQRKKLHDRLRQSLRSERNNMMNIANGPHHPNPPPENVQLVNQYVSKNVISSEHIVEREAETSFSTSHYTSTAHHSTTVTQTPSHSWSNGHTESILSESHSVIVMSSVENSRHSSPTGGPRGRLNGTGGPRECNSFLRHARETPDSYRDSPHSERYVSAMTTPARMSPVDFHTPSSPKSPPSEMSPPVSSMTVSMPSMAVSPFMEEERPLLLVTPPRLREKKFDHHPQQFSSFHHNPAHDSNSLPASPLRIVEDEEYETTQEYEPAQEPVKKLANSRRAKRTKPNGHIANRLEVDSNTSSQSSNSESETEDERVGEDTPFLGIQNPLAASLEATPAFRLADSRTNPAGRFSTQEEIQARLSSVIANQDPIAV
Chain of Neurogenic locus notch homolog protein 2 (Homo sapiens) (Q04721 whole entry, looked up, canonical isoform): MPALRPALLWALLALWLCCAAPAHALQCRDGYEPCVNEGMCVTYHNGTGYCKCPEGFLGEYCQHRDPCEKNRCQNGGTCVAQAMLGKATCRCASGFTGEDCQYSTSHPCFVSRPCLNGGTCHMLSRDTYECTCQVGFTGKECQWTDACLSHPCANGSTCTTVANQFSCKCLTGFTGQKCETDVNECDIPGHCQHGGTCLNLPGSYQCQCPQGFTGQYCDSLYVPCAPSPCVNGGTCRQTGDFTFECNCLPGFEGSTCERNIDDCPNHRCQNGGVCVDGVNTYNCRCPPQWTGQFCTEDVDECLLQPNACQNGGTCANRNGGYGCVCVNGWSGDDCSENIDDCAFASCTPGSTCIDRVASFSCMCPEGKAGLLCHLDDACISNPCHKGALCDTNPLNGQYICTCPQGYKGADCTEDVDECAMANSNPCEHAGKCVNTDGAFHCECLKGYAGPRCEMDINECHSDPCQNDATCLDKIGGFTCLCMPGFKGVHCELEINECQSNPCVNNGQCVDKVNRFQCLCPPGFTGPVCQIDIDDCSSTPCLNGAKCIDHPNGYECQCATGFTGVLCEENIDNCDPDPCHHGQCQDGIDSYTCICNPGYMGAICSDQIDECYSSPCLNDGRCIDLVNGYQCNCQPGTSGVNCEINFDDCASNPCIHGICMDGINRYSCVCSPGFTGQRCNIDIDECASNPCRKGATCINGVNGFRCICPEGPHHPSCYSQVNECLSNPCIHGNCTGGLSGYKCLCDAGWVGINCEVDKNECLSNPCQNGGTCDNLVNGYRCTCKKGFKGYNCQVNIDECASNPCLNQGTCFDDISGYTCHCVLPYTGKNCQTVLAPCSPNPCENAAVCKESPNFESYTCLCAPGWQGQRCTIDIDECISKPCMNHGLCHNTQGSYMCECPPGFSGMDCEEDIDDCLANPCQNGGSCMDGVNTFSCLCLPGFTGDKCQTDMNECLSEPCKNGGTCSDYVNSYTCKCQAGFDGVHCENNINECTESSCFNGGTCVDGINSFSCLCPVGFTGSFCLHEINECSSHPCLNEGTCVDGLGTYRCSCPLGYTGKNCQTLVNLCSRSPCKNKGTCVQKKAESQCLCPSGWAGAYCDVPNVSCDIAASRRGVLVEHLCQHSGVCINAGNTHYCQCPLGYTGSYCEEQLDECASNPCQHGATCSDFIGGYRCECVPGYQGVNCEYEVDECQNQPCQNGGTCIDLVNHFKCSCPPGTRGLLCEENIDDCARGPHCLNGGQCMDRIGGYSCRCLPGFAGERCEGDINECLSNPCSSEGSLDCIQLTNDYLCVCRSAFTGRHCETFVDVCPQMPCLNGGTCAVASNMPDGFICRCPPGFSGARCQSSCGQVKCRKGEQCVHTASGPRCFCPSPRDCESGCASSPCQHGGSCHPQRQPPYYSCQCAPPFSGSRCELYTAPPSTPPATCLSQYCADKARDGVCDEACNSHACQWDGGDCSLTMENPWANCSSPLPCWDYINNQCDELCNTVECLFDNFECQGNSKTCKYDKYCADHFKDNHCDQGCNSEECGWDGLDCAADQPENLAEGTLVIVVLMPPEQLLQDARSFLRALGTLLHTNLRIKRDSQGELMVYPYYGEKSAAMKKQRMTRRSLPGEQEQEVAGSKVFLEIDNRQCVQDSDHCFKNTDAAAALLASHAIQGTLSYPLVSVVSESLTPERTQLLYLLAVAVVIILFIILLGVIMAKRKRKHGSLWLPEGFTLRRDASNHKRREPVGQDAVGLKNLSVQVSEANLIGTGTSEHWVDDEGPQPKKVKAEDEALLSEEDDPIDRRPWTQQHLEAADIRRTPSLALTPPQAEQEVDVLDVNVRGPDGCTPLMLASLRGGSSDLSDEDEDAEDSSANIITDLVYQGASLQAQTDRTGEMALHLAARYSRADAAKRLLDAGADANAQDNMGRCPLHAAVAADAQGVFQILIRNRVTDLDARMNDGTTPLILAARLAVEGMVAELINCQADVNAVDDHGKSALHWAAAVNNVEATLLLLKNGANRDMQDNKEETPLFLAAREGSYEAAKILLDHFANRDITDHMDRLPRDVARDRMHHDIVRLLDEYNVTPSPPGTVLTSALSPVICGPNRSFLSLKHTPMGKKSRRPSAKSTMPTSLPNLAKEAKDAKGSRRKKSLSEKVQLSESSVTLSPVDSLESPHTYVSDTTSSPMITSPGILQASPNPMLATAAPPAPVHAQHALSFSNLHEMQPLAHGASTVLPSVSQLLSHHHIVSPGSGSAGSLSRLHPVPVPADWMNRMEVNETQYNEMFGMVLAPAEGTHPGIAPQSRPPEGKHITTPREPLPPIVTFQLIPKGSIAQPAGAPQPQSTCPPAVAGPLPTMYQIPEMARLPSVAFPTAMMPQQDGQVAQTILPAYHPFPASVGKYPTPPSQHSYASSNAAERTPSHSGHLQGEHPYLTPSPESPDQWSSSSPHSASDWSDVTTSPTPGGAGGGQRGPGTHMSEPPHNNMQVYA

In the case of `COCCCNC(=O)[C@@]1(Sc2ccc(C)cc2)CC(=O)N(C2Cc3ccccc3C2)[C@@H]1c1ccc(CO)cc1`, the composite z-score in assay [1] is 0.667; in assay [2], -1.94; in assay [3], -0.16; in [4], -0.459; in [5] it was -1.12; in [6], 1.47. The composite z-score in [7] is 1.32; in [9] it was -0.213; in [10], -0.164; in assay [11], 0.585; in assay [15], 3.11; in assay [17], -0.236. For the same compound, the composite z-score in assay [18] is -1.72; in assay [19] it was -0.314; in [20] it was -0.254. Besides, the z-score was -1.11 (inactive) in assay [8]; 0.0853 (inactive) in assay [12]; -1 (inactive) in assay [13]; -0.798 (inactive) in assay [14]; -1.27 (inactive) in assay [16].
Consider `O=C1C2C=CC(C(O)C3CC=CCC3)N(Nc3ccccc3)C2C(=O)N1c1ccccc1` (stereo not given), for which the composite z-score in assay [1] was 0.877; in [2], -0.129; in assay [3], 0.122; in [4] it was 0.397; in assay [5] it was 1.61; in assay [6] it was 1.3. Moreover, the composite z-score in assay [7] was 1.28; in [9] it was 1.89; in assay [10], -0.323; in assay [11], 1.24; in assay [15], 3.09; in [17], 0.401. The values for the composite z-score in assay [18], in assay [19] and in assay [20] were -0.146, 1.06 and 0.153, respectively. Moreover, the z-score in assay [8] is -1.16 (inactive); in assay [12], 0.399 (inactive); in assay [13], -0.428 (inactive); in assay [14], 0.662 (inactive); in assay [16], -1.6 (inactive).
Turning to `N#Cc1ccc(NN2C(C(O)c3ccc(Br)cc3)C=CC3C(=O)N(c4ccccc4)C(=O)C32)cc1` (stereo not given), the composite z-score worked out at 1.36 in [1]; 0.288 in [2]; 0.254 in [3]; 0.73 in assay [4]; 1.58 in [5]; 1.74 in [6]. In addition, the composite z-score was 0.976 in [7]; 0.907 in [9]; -0.182 in assay [10]; 0.751 in assay [11]; 2.99 in assay [15]; 0.145 in [17]. Also, the composite z-score in [18] is -0.146; in assay [19] it was 1.01; in assay [20], 0.233. Besides, the z-score in assay [8] is -2.87 (inactive); in [12] it was -1.16 (inactive); in assay [13], -0.605 (inactive); in assay [14] it was 0.297 (inactive); in assay [16], -1 (inactive).
As to `Cc1ccc(NN2C(C(O)c3c(F)cccc3Cl)C=CC3C(=O)N(C4CCCCC4)C(=O)C32)cc1` (stereo not given), the composite z-score in assay [1] stood at 1.14; in assay [2], 0.44; in assay [3], 0.0749; in assay [4] it was 0.507; in assay [5], 1.55; in assay [6] it was 1.46. The composite z-score in assay [7] is 1.06; in assay [9] it was 0.697; in [10] it was -0.254; in assay [11], 1.43; in assay [15], 3.02; in [17], 0.184. Besides, the composite z-score was -0.203 in assay [18], 1.05 in [19] and 0.0708 in assay [20]. For the same compound, the z-score in [8] is 0.0701 (inactive); in assay [12] it was -0.58 (inactive); in assay [13], -0.362 (inactive); in assay [14], -0.262 (inactive); in assay [16] it was -0.0346 (inactive).
As to `CCOC(=O)C[C@H]1[C@H](OC(=O)c2cc3ccccc3oc2=O)[C@@H](NC(=O)CC(C)C)c2cc(OCCCO)ccc2N1C(=O)c1ccc2ccccc2n1`, the composite z-score in assay [1] was -0.444; in [2] it was 0.304; in assay [3], -0.132; in [4], 0.945; in assay [5] it was 1.09; in assay [6], 0.594. The composite z-score was 1.1 in [7]; 0.252 in assay [9]; -0.199 in assay [10]; 1.04 in [11]; 1.09 in assay [15]; -0.0916 in [17]. In addition, the composite z-score in assay [18] came to 0.746; in assay [19], 0.982; in [20], 0.326. In addition, the z-score is 0.159 (inactive) in assay [8]; 0.475 (inactive) in [12]; 0.376 (inactive) in assay [13]; 0.665 (inactive) in assay [14]; -0.588 (inactive) in assay [16].
